Screening data deposited in PubChem BioAssay by several laboratories.
An excerpt weighted towards active compounds, which were near 1.5% of everything screened.
E coli Lon inh: inhibits E. coli Lon protease; purified E. coli Lon protease, fluorescence polarization; inhibition, % at 7.94 µM; hit rate 0.42% among 360,000; AID 602123; in the data active = inhibition above about 13%, passing the limit was not always enough;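 also: 0% = enzyme with probe and DMSO and 100% = no enzyme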
BCLXL inh: blocks human Bcl-xL binding to Bim BH3 peptide | Q07817 | GST-Bcl-xL / FITC-Bim BH3 peptide fluorescence polarization | inhibition, % at 10.9 µM | hit rate 0.7% among 320,000;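 active = inhibition above the mean of all tested compounds plus 3 SD, cutoff set per campaign, cut at about 30% in these data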;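 also: 0% = DMSO wells and 100% = unlabeled Bim-BH3 peptide competitor; inhibitors lower millipolarization by displacing the labeled peptide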
Target sequence (Q07817 whole entry, looked up): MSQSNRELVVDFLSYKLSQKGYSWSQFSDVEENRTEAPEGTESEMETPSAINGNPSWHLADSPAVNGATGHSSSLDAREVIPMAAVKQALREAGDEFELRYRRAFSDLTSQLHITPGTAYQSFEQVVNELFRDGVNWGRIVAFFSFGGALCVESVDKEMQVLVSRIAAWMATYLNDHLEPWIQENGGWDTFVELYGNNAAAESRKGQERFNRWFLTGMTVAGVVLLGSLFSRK
EBV gp42 inh: EBV gp42 inhibition | Q1HVG2 | inhibition, % (tested at 21.74 µM) | AID 1085 | hit rate 0.42% among 220,000 | Fluorescence polarization binding assay, mP read-out; in the data active = inhibition above about 50%
Target sequence (Q1HVG2 whole entry, looked up): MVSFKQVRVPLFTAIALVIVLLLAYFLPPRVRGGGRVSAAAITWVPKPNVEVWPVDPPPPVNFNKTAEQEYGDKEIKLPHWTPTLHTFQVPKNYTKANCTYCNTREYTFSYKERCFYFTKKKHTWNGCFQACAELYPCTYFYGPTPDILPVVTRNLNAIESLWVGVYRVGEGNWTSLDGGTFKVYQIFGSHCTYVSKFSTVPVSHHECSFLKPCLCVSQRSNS
MCL1 BIM primary: MCL1-BIM-BH3 interaction inhibition (human); GST-MCL1 / FITC-Bim-BH3 fluorescence polarization; Q07820; hit rate 0.68% among 320,000; inhibition, % at 10.9 µM; AID 2057;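 active = inhibition above the mean inhibition of all tested compounds plus 3 SD, set per campaign, cut at about 40% in these data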;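 also: 0% = DMSO wells and 100% = unlabeled Bim-BH3 peptide control; higher means more loss of mP so more displacement of Bim peptide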
GLD-1 RNA inh: GLD-1-TGE RNA interaction inhibition (C. elegans); Q17339; purified GLD-1 + fluorescein TGE RNA, fluorescence polarization; inhibition, % at 5.96 µM; hit rate 0.44% among 320,000; AID 2280;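 active = percent inhibition above a per-plate cutoff, the plate mean of test compounds plus 3 SD, cut at about 30% in these data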;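 also: 0% = DMSO wells with GLD-1 and probe and 100% = wells lacking GLD-1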
MEX-5 binding: C. elegans MEX-5 TCR-2 RNA binding activity. activity score (negative = inhibition of binding), % at 10 µM. AID 1832. hit rate 0.38% among 300,000. Q9XUB2. MEX-5/FITC-TCR2 RNA binding, fluorescence polarization; active compounds read low;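 active = inhibition past about -25% in most replicates, and total fluorescence under double the plate's negative control median, limit read from the data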;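 also: 0% = DMSO and -100% = 5 µM competing unlabeled TCR2 RNA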
E coli Lon conf: confirmation of E. coli Lon protease inhibitors | inhibition, % at 7.94 µM | shares compounds with E coli Lon inh | purified E. coli Lon, fluorescence polarization | AID 602230 | hit rate 31% among 1,400; in the data active = inhibition above about 16%;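 also: 0% = enzyme with probe and DMSO and 100% = no enzyme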
* = called active by the depositor; . = no result given; + = active, no number.

SMILES	E coli Lon inh	BCLXL inh	EBV gp42 inh	MCL1 BIM primary	GLD-1 RNA inh	MEX-5 binding	E coli Lon conf
CCOC(=O)C(=C1Nc2ccccc2N1)n1c(-c2ccco2)nc2ccccc21	41*	.	.	.	.	.	20*
COCCSc1nnc(NC(=O)COc2ccc3c(c2)OCO3)s1	-3	-4	.	-6	-2	-2	.
O=c1[nH]c2ccccc2nc1/C=C/c1ccccc1	14*	10	-1	11	0	-5	-36
CCC(C(=O)Nc1cccnc1)n1c(=O)[nH]c2ccccc2c1=O (centres undefined)	-4	-1	.	-1	-4	0	.
Cc1ccc(OCCNC(=O)c2cc(C3CC3)nc3c2cnn3C(C)C)cc1	+	-4	.	-20	5	.	-33
CC12CCCCN1CCCc1c2[nH]c2ccccc12 (centres undefined)	22*	24	14	24	11	-7	-2
CCOc1ccc(CNC(=O)CN2C(=O)CSc3ccc(S(=O)(=O)N4CCOCC4)cc32)cc1OC	64*	2	.	2	1	1	0
Cn1c2ccccc2c2cc(/C=N/NC(=O)c3ccc(N)cc3)ccc21	20*	9	.	3	0	-3	2
Fc1ccccc1CNCc1ccc2c(c1)OCO2	-2	6	.	8	0	-2	.
CC1CN(C(=O)COC(=O)Cc2c(Cl)cccc2Cl)CC(C)O1 (centres undefined)	-7	.	.	.	1	.	.
O=c1nc2c(O)cccn2c2c1c(=O)[nH]c1ccccc12	156*	.	104*	.	.	-26*	142*
CN(C)CCCNc1c2ccccc2nc2ccccc12	9	14	.	7	-1	3	.
CN(C(=O)COC(=O)C12CC3CC(CC(Cl)(C3)C1)C2)c1ccccc1	-3	.	.	.	6	.	.
CCOC(=O)c1ccc2c(c1)C1C=CCC1C(C(=O)OCC)N2 (centres undefined)	-4	25	.	22	0	-1	.
COc1ccc(NC(=O)c2cc(C3CCCCN3C(=O)c3ccc4c(c3)CCO4)on2)c(C)c1 (centres undefined)	-9	.	.	.	.	.	.
Cn1c(=O)c2[nH]c(C=Cc3ccc4c(c3)OCO4)nc2n(C)c1=O	11	.	.	.	.	.	.
CCC(=O)OCC(=O)[C@@]1(OC(=O)CC)[C@@H](C)C[C@H]2[C@@H]3CCC4=CC(=O)C=C[C@]4(C)[C@@]3(Cl)[C@@H](O)C[C@@]21C	-11	1	.	7	-2	.	.
CC1C(=O)N(Cc2cn(CCC3OCCCO3)nn2)CCS(=O)(=O)N1Cc1ccc(-c2ccc(Cl)cc2)cc1 (centres undefined)	13*	.	.	.	.	.	24*
Cc1ccc(NC(=O)CSc2nnc(-c3ccncc3)n2C)cc1C	33*	3	-8	1	3	2	-6
Cc1nnc(N2C(=O)c3cccc4c([N+](=O)[O-])ccc(c34)C2=O)s1	15*	15	.	16	6	-2	13
Cc1cccc(NC(=O)CSCC(=O)Nc2cccc(S(=O)(=O)N3CCCCCC3)c2)c1	-4	-8	.	-15	8	0	.
O=C1SC(c2ccccc2)=N/C1=C/c1ccco1	-8	5	-1	10	3	0	.
COc1cccc(C(=O)Nc2c3c(nn2-c2ccc(Cl)cc2)CS(=O)(=O)C3)c1OC	-4	4	.	7	8	1	.
CC(=O)Nc1ccc(NC(=O)CSc2ccc(-c3ccco3)nn2)cc1	17*	6	5	3	3	-2	-6
O=C1CCC/C(=N\NC(=O)c2ccc(COc3cccc4cccnc34)cc2)C1	37*	5	-2	11	49*	-1	3
SMILES	E coli Lon inh	BCLXL inh	EBV gp42 inh	MCL1 BIM primary	GLD-1 RNA inh	MEX-5 binding	E coli Lon conf
CCOc1ccccc1NC(=O)NNS(=O)(=O)c1cc(OC)ccc1OC	12	3	.	4	1	4	.
COc1ccc(-c2nn(-c3ccccc3)cc2C(=O)O)cc1N	-6	6	.	9	7	1	.
COCCNC(=O)c1c[nH]c2ccc(S(=O)(=O)Nc3ccccc3F)cc2c1=O	18*	9	.	5	-4	2	9
NS(=O)(=O)c1cccc(NC(=O)COC(=O)CN2C(=O)C3CC=CCC3C2=O)c1 (centres undefined)	-2	0	-7	7	5	3	.
O=C(COC(=O)COc1ccccc1F)Nc1ccc2c(c1)OCO2	0	-1	.	2	1	.	.
O=S(=O)(Nc1ccc(F)cc1)c1ccc(NS(=O)(=O)c2cccs2)cc1	-16	2	.	1	-4	1	.
C[C@H](NC(=O)C1CC(=O)N(c2ccc(F)cc2)C1)C(=O)N1CCCCC1 (some centres undefined)	20*	0	.	-2	-3	0	5
CN(Cc1ccc(F)cc1)C(=O)c1ccc(NC(=O)CC2SC(N3CCCC3)=NC2=O)cc1 (centres undefined)	-9	3	.	2	-1	-2	.
C=CCn1c(Sc2nc(C)cs2)nc2c1c(=O)[nH]c(=O)n2C	22*	5	6	4	1	2	3
CN(C)CCCN1C(=O)C2CCc3[nH]c4ccccc4c3C2C1=O (centres undefined)	24*	7	1	8	1	.	-2
CCCCC(=O)OCC(=O)C1(O)Cc2c(O)c3c(c(O)c2C(OC2CC(NC(=O)C(F)(F)F)C(O)C(C)O2)C1)C(=O)c1c(OC)cccc1C3=O (centres undefined)	141	.	.	.	.	.	.
COC(=O)Cc1c(C)c2ccc(OC(=O)c3ccccc3)cc2oc1=O	33*	-3	9	-5	2	-2	28*
O=[N+]([O-])c1cccc(NC(=S)N2CCc3ccccc32)c1	-15	.	.	.	.	.	.
CCc1ccc(NC(=O)c2cccc(NC3=NC4CS(=O)(=O)CC4S3)c2)cc1 (centres undefined)	24*	2	.	1	5	-2	0
CC(C)CN(C(=O)CSc1nnc(C2CC2)n1-c1ccccc1)C1CCS(=O)(=O)C1 (centres undefined)	56*	0	.	4	1	.	55*
O=C1CN(C(=O)c2ccccc2F)C(c2ccccc2)c2cc(F)ccc2N1 (centres undefined)	18*	0	.	-7	2	2	-10
COc1ccc(NC(=O)Nc2nccs2)cc1	16*	2	-14	4	3	-1	-3
CCN(c1c(C)n(C)n(-c2ccccc2)c1=O)S(C)(=O)=O	69*	4	-20	6	8	0	-22
Cc1nc(N2CCOCC2)sc1C=O	20*	3	-7	-4	8	-2	-6
CC1=NN(C(N)=S)C(=O)C1N=Nc1cccc(Cl)c1 (centres undefined)	-7	9	.	14	4	-3	.
CCOC(=O)C1Nc2ccccc2C2c3ccccc3CC12 (centres undefined)	30*	4	.	6	-10	5	29*
Oc1ccccc1/C=N/c1c(-c2ccco2)nc2ccccn12	30*	24	14	23	14	-1	3
